Shown is part of a subset that was picked to be rich in hits.
G9a inh – qHTS Assay for Inhibitors of Histone Lysine Methyltransferase G9a; G9a H3K9 monomethylation, AlphaScreen, 2 h; Potency, µM (top dose mostly 102 µM), inactives show top-dose activity, negative = inhibition, usual class: inhibitors; Histone-lysine N-methyltransferase EHMT2 (Homo sapiens), Q96KQ7; AID 504332, 2011; hit rate 8.8% among 350,000; further: on the % scale 0 is the no-effect control and ±100 the full control effect; nearly all actives have a fitted effect of over 75% in size
Target sequence (Q96KQ7 913-1193 limits assumed): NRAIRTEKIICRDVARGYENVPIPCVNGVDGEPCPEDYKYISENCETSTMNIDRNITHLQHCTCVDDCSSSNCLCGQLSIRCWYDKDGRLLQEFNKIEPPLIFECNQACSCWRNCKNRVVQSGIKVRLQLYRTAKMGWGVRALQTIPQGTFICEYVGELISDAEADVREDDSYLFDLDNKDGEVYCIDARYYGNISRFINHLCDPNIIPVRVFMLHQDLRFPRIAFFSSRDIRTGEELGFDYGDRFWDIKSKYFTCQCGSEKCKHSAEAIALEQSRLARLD
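G9a (20 nM) was preincubated 15 min with compound, then reacted 2 h at room temperature with 500 nM biotin-H3K9 peptide and 20 µM SAM. Monomethyl-H3K9 detected by AlphaScreen using anti-H3K9me1 antibody.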
12-LOX inh – Primary qHTS assay for inhibitors of human arachidonate 12S-lipoxygenase (ALOX12): Round 2; Polyunsaturated fatty acid lipoxygenase ALOX12 (Homo sapiens), P18054; purified 12hLO, xylenol orange hydroperoxide absorbance; Potency, µM (series often up to 108 µM), for inactives: top-dose activity change, negative = inhibition, actives largely listed as inhibitors; hit rate 1.1% among 580,000; further: on the % scale 0 is the no-effect control and ±100 the full control effect
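Purified human 12hLO at 150 nM in 25 mM Hepes, 0.01% Triton X-100, pH 7.0, preincubated 15 min at room temperature with compound. Reaction started with 40 uM arachidonic acid, 30 min at room temperature. Hydroperoxide measured by Fe-xylenol orange, 573/405 nm absorbance ratio.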
Sfp PPTase inh – qHTS Assay for Inhibitors of Bacillus subtilis Sfp phosphopantetheinyl transferase (PPTase). hit rate 3.5% among 310,000. 4'-phosphopantetheinyl transferase ffp (Bacillus subtilis), Q9F4F7. AID 1490, 2009. Biochemical Sfp PPTase activity, qHTS. Potency, µM, without a hit: largest response in the series, negative = inhibition, usual class: inhibitors;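 further: the enzyme is Sfp with the accession as filed and its product quenches rhodamine fluorescence; 0% = enzyme reaction without inhibitor and -100% = no enzyme wells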
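Sfp 15 nM + cpd, 15 min RT; start w/ rhodamine-CoA 5 uM, BHQ-2-YbbR 12.5 uM (final); 50 mM Hepes pH 7.6, 10 mM MgCl2, 0.01% NP-40, 0.01% BSA; read 525/598 nm at 0 and 30 min.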
Glioma ERSR ind – qHTS for Inducers of the Endoplasmic Reticulum Stress Response (ERSR) in Human Glioma: qHTS; U87-MG GRP78 promoter luciferase reporter, 16 h; Potency, µM, inactives show top-dose activation, usual class: activators; hit rate 0.02% among 420,000; further: series mostly up to about 76 µM; % of control where 0% means no effect; nearly all actives have a fitted effect of over 35% in size
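ERSR induction read as luciferase luminescence (Bright-Glo, 10 min at room temperature) in stably transfected human U87-MG glioma cells exposed to compounds for 16 h, using GRP78 as sensor.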
VDR inhibitor – Inhibitors of the vitamin D receptor (VDR): qHTS; Vitamin D3 receptor (Homo sapiens), P11473; VDR-SRC2-3 peptide fluorescence polarization, 2 h; Potency, µM, for inactives: max response, negative = inhibition, usual class: inhibitors; hit rate 0.93% among 400,000; further: on the % scale 0 is the no-effect control and ±100 the full control effect
Target sequence (P11473 whole entry, looked up): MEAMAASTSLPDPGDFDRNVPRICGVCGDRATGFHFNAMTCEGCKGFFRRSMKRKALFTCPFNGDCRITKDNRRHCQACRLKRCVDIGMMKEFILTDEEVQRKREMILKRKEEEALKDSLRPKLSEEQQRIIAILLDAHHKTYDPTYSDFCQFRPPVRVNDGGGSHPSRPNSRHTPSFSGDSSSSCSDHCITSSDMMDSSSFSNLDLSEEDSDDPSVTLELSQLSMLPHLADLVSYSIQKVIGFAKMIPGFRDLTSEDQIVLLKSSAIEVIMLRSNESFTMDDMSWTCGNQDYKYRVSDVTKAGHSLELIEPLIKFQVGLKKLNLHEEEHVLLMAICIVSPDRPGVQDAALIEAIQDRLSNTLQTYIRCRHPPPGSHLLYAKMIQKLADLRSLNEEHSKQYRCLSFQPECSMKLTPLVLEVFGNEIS
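Two reagent solutions held at 4 deg C in the dark were dispensed, compounds pinned at 23 nl, and the mixture incubated 2 h at room temperature. Read-out: fluorescence polarization of VDR–SRC2-3 peptide binding.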
Active calls of the source: *; [ ] = remark or other dose. The call rests on the fitted dose curve; in most records, active means well fitted curve in the direction sought with a large enough effect; inconclusive means small, poorly fitted or top-dose-only effect, or another doubt; inactive means no such curve, though single readings can be large; an effect the other way counts as inactive or inconclusive. Potency means the concentration at half of the fitted maximal effect.

How did CC1CN(C2CCN(S(=O)(=O)Cc3ccccc3)CC2)CC(C)O1 (centres undefined) do in these assays?
G9a inh: inconclusive; 12-LOX inh: inconclusive; Sfp PPTase inh: -8%; Glioma ERSR ind: -4%; VDR inhibitor: 10%

Results for CCOC(=O)c1ccc(OCC(O)CNCCCn2nc(C)cc2C)cc1 (centres undefined) ?
12-LOX inh: 1%

What do the screens show for `Cc1nc(CN2CCN(S(=O)(=O)c3c(Cl)cc(Br)cc3Cl)CC2)cs1`?
G9a inh: 22µM*; 12-LOX inh: inconclusive; Glioma ERSR ind: -5%; VDR inhibitor: -26%

How did CCc1ccc2nc(NC(=O)C3CSC4(C)CCC(=O)N34)sc2c1 (centres undefined) do in these assays?
G9a inh: 28µM*; 12-LOX inh: -9%; Glioma ERSR ind: 5%; VDR inhibitor: 12%

How did Cc1oc(-c2ccccc2)nc1CC(=O)NCCC(=O)N1CCCC1 do in these assays?
12-LOX inh: -27%

What do the screens show for `CC(=O)N1CCN(C(=S)c2ccc(Cl)cc2)CC1`?
G9a inh: 25µM*; 12-LOX inh: 2%; Sfp PPTase inh: 7.1µM*; Glioma ERSR ind: -3%; VDR inhibitor: -3%

How did NC(c1ccccc1)c1ccncc1 (centres undefined) do in these assays?
G9a inh: 45µM*; 12-LOX inh: inconclusive; Sfp PPTase inh: -2%; Glioma ERSR ind: -3%; VDR inhibitor: 0%

How did Cc1c(C(=O)OCCOc2ccc(Cl)cc2Cl)sc(=S)n1C do in these assays?
12-LOX inh: -21%

How did COc1ccc(OCC#CCNC(C)(C)C)cc1 do in these assays?
G9a inh: 7.9µM*; 12-LOX inh: -23%; Sfp PPTase inh: inconclusive; Glioma ERSR ind: -4%; VDR inhibitor: 5%

What do the screens show for `COc1ccccc1NS(=O)(=O)c1ccc(C)c(NC(=O)NCCCl)c1`?
12-LOX inh: 0%; Sfp PPTase inh: 89µM*; Glioma ERSR ind: -4%; VDR inhibitor: 12%

What do the screens show for `CN(CC(=O)Nc1ccc(N2CCOCC2)cc1)CC(=O)Nc1ccc(N2CCOCC2)cc1`?
G9a inh: inconclusive; 12-LOX inh: -3%; Sfp PPTase inh: -7%; Glioma ERSR ind: -4%; VDR inhibitor: -4%

What do the screens show for `Clc1ccc(-c2onc3ccc(C4OCCO4)cc23)cc1`?
12-LOX inh: -10%

What do the screens show for `Cc1cccc(NC(=S)N2CCCCC2c2cccnc2)c1C` (centres undefined)?
G9a inh: -25%; 12-LOX inh: -2%; Sfp PPTase inh: -1%; Glioma ERSR ind: -7%; VDR inhibitor: -13%

Results for O=C(Cc1ccccc1)Nc1ccc(NC(=S)NC(=O)c2ccccc2)cc1 ?
G9a inh: 4%; 12-LOX inh: inconclusive; Sfp PPTase inh: -3%; Glioma ERSR ind: -6%; VDR inhibitor: -25%

Results for N#Cc1c(NC(=O)c2cccc(S(=O)(=O)Nc3ccc(C(=O)O)cc3)c2)sc2c1CCCC2 ?
G9a inh: 50µM*; 12-LOX inh: inconclusive; Sfp PPTase inh: 2%; Glioma ERSR ind: -3%; VDR inhibitor: -7%

Results for COc1ccc(CCNC(=S)NCCc2c[nH]c3ccccc23)cc1 ?
G9a inh: 45µM*; 12-LOX inh: 45µM*; Sfp PPTase inh: 32%; Glioma ERSR ind: -3%; VDR inhibitor: -1%

How did CCOc1cc(C(=O)OC(C)C(N)=O)ccc1OCC(C)C (centres undefined) do in these assays?
12-LOX inh: 8%

How did COC(=O)CN1C(=S)N(c2ccc(Cl)cc2)C(=O)C1CC(=O)Nc1ccc(Cl)cc1 (centres undefined) do in these assays?
G9a inh: 19%[59 µM]; 12-LOX inh: 35µM*; Sfp PPTase inh: 79µM*; Glioma ERSR ind: 16%; VDR inhibitor: -6%

Results for Cc1ccc(-c2nnn(CC(=O)N(Cc3cccs3)C(C(=O)NC(C)(C)C)c3ccco3)n2)o1 (centres undefined) ?
G9a inh: 18µM*; 12-LOX inh: -5%; Sfp PPTase inh: inconclusive; Glioma ERSR ind: -4%; VDR inhibitor: -12%

How did CCOc1ccccc1C(=O)Nc1nn[nH]n1 do in these assays?
G9a inh: 25µM*; 12-LOX inh: inconclusive; Sfp PPTase inh: 23%; Glioma ERSR ind: -2%; VDR inhibitor: 11%

Results for Cc1ccc(S(=O)(=O)N(C)Cc2ccc(C(=O)N/N=C3\CCCC(=O)C3)cc2)cc1 ?
G9a inh: -12%[59 µM]; 12-LOX inh: 17%; Sfp PPTase inh: -8%; Glioma ERSR ind: -2%; VDR inhibitor: 0%

What do the screens show for `COc1cccc(N2C(=O)CC(N3CCN(c4ccc([N+](=O)[O-])cc4)CC3)C2=O)c1` (centres undefined)?
G9a inh: inconclusive; 12-LOX inh: -25%; Sfp PPTase inh: 20%; Glioma ERSR ind: -2%; VDR inhibitor: 1%

Results for N#C/C(=C\C1=C(N2CCOCC2)C(=C\c2ccc(Cl)cc2)/CC1)C(=O)Nc1ccccc1F ?
G9a inh: 10µM*; 12-LOX inh: inconclusive; Sfp PPTase inh: -18%; Glioma ERSR ind: -3%; VDR inhibitor: -5%

What do the screens show for `CCCOc1ccc(NC(=O)c2ccccc2Cl)c2cccnc12`?
12-LOX inh: -13%

What do the screens show for `S=C(Nc1ccccc1)Nc1ccccn1`?
12-LOX inh: inconclusive; Glioma ERSR ind: 0%

What do the screens show for `CN(C(=O)[C@@H]1C[C@@H](c2ccc(F)cc2)N(CCOc2ccccc2)C1)c1cccnc1`?
12-LOX inh: 2%[176 µM]

What do the screens show for `Cc1cc(OCCn2cncn2)ccc1[N+](=O)[O-]`?
12-LOX inh: 13%; Sfp PPTase inh: -2%; Glioma ERSR ind: -1%; VDR inhibitor: -2%

How did CC1(C)CC(C(=O)c2ccccc2)CCO1 (centres undefined) do in these assays?
12-LOX inh: 29%

How did CCC1CSC(Nc2ccc(C)cc2)=N1 (centres undefined) do in these assays?
12-LOX inh: -18%

How did O=C(CCc1c[nH]c2ccccc12)N1CCC[C@H](n2c(=O)n(CC3CC3)c3cccnc32)C1 do in these assays?
12-LOX inh: -19%

What do the screens show for `COc1ccc(Nc2nc(N)nc(CN3CCC(C)CC3)n2)cc1`?
G9a inh: 20µM*; 12-LOX inh: 0%; Sfp PPTase inh: 4%; Glioma ERSR ind: -2%; VDR inhibitor: 1%

How did CCCC(=O)Nc1ccc(NC(=O)c2ccco2)cn1 do in these assays?
G9a inh: -19%; 12-LOX inh: 0%; Sfp PPTase inh: 9%; Glioma ERSR ind: -1%; VDR inhibitor: -1%

What do the screens show for `O=[N+]([O-])c1ccc(-c2nnc3cccc(Cl)n23)cc1`?
G9a inh: 35µM*; 12-LOX inh: 0%; Sfp PPTase inh: 10%; Glioma ERSR ind: 0%; VDR inhibitor: -16%

How did CC1Cc2cc(S(N)(=O)=O)ccc2N1CC(=O)Nc1cccc(Cl)c1Cl (centres undefined) do in these assays?
12-LOX inh: -18%

How did Cc1ccc(Nc2nnc(SCC(=O)Nc3ncc(C(F)(F)F)cc3Cl)s2)cc1 do in these assays?
G9a inh: 7.1µM*; 12-LOX inh: 0%; Sfp PPTase inh: 14%; Glioma ERSR ind: 0%; VDR inhibitor: -20%

High-throughput results: PubChem BioAssay, National Center for Advancing Translational Sciences (NCATS)
